Source: PubChem BioAssay AID1159580 (chemical genetic matrix, 2015)
Several values for one entry are separate records, joined by “and”; a condition that tells them apart may be missing. Equal values may be shown once. The whole screen tested about 5,500 compounds, of which about 2,000 (36%) were called active. Another 18% or so got no clear call; they are omitted. Rule as the data show it: active = normalized growth mostly below about 0.91 (no sharp cut-off); inconclusive = no clear call, values can overlap the other calls; inactive = mostly above about 0.92. The list shows a part of the results.

Test: chemical genetic growth profiling, strain panel (AID 1159580);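 also: tested at 20 µM; growth read once vehicle control cultures reached saturation at 30 °C; 1 = growth at the plate median or of vehicle wells; lower values mean less growth of the strain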
Settings: S. cerevisiae deletion strains, growth OD

Measured: normalized growth

CSc1nc(NC(C)C)nc(NC(C)C)n1
inactive: locus YAL013W, strain DEP1, active compounds read low 1.01 | locus YAL021C, strain ccr4, active compounds read low 0.969 | locus YAL026C, strain drs2, active compounds read low 0.969 | locus YAL030W, strain snc1, active compounds read low 0.98 | locus YBL061C, strain skt5, active compounds read low 0.968 | locus YBR009C, strain hhf1, active compounds read low 0.979 | locus YBR021W, strain FUR4, active compounds read low 1.04 | locus YBR023C, strain chs3, active compounds read low 0.957 | locus YBR171W, strain sec66, active compounds read low 0.954 | locus YBR229C, strain ROT2, active compounds read low 0.999 | locus YBR231C, strain swc5, active compounds read low 0.961 | locus YBR279W, strain paf1, active compounds read low 0.972 | locus YCL011C, strain gbp2, active compounds read low 0.966 | locus YCL016C, strain dcc1, active compounds read low 0.967 | locus YCL029C, strain bik1, active compounds read low 1.01 | locus YCL061C, strain MRC1, active compounds read low 0.979 | locus YCL069W, strain vba3, active compounds read low 0.975 | locus YCR088W, strain abp1, active compounds read low 0.986 | locus YDL005C, strain med2, active compounds read low 0.981 | locus YDL035C, strain GPR1, active compounds read low 1.02 | locus YDL040C, strain nat1, active compounds read low 0.962 | locus YDL074C, strain BRE1, active compounds read low 1.01 | locus YDL101C, strain DUN1, active compounds read low 1.02 | locus YDL134C, strain PPH21, active compounds read low 1 | locus YDL185W, strain tfp1, active compounds read low 1.03 | locus YDL192W, strain arf1, active compounds read low 1.01 | locus YDR001C, strain nth1, active compounds read low 0.979 | locus YDR069C, strain doa4, active compounds read low 0.977 | locus YDR101C, strain arx1, active compounds read low 1.01 | locus YDR137W, strain rgp1, active compounds read low 0.848 | locus YDR150W, strain NUM1, active compounds read low 0.994 | locus YDR159W, strain sac3, active compounds read low 0.967 | locus YDR162C, strain NBP2, active compounds read low 1.02 | locus YDR195W, strain ref2 0.998 | locus YDR297W, strain sur2, active compounds read low 0.975 | locus YDR318W, strain mcm21, active compounds read low 1.03 | locus YDR334W, strain swr1, active compounds read low 0.968 | locus YDR335W, strain msn5, active compounds read low 0.969 | locus YDR388W, active compounds read low 1.01 | locus YDR392W, strain spt3, active compounds read low 0.958 | locus YDR502C, strain sam2, active compounds read low 1.01 | locus YEL003W, strain gim4, active compounds read low 0.972 | locus YEL037C, strain rad23, active compounds read low 0.975 | locus YEL061C, strain CIN8 (second series), active compounds read low 0.961 | locus YEL061C, strain CIN8, active compounds read low 1 | locus YER015W, strain faa2, active compounds read low 0.973 | locus YER016W, strain bim1, active compounds read low 0.966 | locus YER110C, active compounds read low 1 | locus YER111C, strain swi4, active compounds read low 0.977 | locus YER155C, strain BEM2 (second series), active compounds read low 0.952 | locus YER155C, strain BEM2, active compounds read low 1.01 | locus YER167W, strain BCK2, active compounds read low 0.995 | locus YFR010W, strain ubp6, active compounds read low 0.978 | locus YGL078C, strain dbp3, active compounds read low 1.01 | locus YGL086W, strain mad1, active compounds read low 1.01 | locus YGL167C, strain pmr1, active compounds read low 0.958 | locus YGL173C, strain kem1, active compounds read low 0.964 | locus YGL227W, strain vid30, active compounds read low 0.956 | locus YGL240W, strain doc1, active compounds read low 0.95 | locus YGL248W, strain PDE1, active compounds read low 1.01 | locus YGL253W, strain hxk2, active compounds read low 0.973 | locus YGR078C, strain PAC10, active compounds read low 1.01 | locus YGR135W, strain pre9, active compounds read low 1.01 | locus YGR229C, strain SMI1, active compounds read low 1.02 | locus YGR252W, strain gcn5, active compounds read low 1.14 | locus YHR013C, strain ard1, active compounds read low 0.944 | locus YHR027C, strain rpn1, active compounds read low 0.972 | locus YHR030C, strain SLT2, active compounds read low 1.02 and 1.03 | locus YHR079C, strain IRE1 (second series), active compounds read low 1.01 | locus YHR079C, strain IRE1, active compounds read low 1.03 | locus YHR094C, strain hxt1, active compounds read low 1 | locus YHR129C, strain ARP1, active compounds read low 1.01 | locus YHR142W, strain chs7, active compounds read low 0.95 | locus YHR200W, strain rpn10, active compounds read low 1.01 | locus YIL066C, strain RNR3, active compounds read low 1.03 | locus YIL073C, strain SPO22, active compounds read low 1.02 | locus YIL125W, strain kgd1, active compounds read low 1.01 | locus YIR030C, strain dcg1, active compounds read low 1.02 | locus YJL092W, strain hpr5, active compounds read low 0.981 | locus YJL095W, strain BCK1 (second series), active compounds read low 0.968 | locus YJL095W, strain BCK1, active compounds read low 0.988 and 0.974 | locus YJL115W, strain asf1, active compounds read low 0.978 | locus YJL129C, strain trk1, active compounds read low 0.962 | locus YJL134W, strain LCB3, active compounds read low 1.02 | locus YJL154C, strain vps35, active compounds read low 0.977 | locus YJL164C, strain tpk1, active compounds read low 0.969 | locus YJL166W, strain qcr8, active compounds read low 0.978 | locus YJL168C, strain set2, active compounds read low 1 | locus YJL187C, strain SWE1 (second series), active compounds read low 1.01 | locus YJL187C, strain SWE1, active compounds read low 0.973 | locus YJR043C, strain POL32, active compounds read low 1.02 | locus YJR066W, strain TOR1, active compounds read low 0.968
